Results taken from PubChem BioAssay (EPA / NIEHS).
Inconclusive results are not listed. Where a structure was tested more than once in an assay, its records may differ in their call. Calls of active or inactive are those of the source. The calls were made as follows: active = hit-call score of the fitted dose curve at least 0.9, where 1 is the maximum; inconclusive = response in the unintended direction; inactive = score below 0.9.

Legend:
[1] = biological target: rat Neonicotinoid receptor (NNR), Chrna7 (gene 25302) (UniProt Q05941); test: NVS_LGIC_rNNR_BungSens: NovaScreen (NVS) Ligand-Gated Ion Channel Assay for rat Neonicotinoid receptor (NNR) (AID 2283315)
Summary of the method: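 Radioligand displacement binding on rat cortical membranes, 2.5 h incubation, filtration and scintillation counting. Loss of specific binding fitted relative to DMSO.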

[2] = biological target: Sodium channel protein type 1 subunit alpha (Rattus norvegicus) (UniProt P04774); test: NVS_IC_rNaCh_site2: NovaScreen (NVS) Ion Channel Assay for rat Sodium Channel, Site 2 (NaCh) (AID 2283322);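 also: hit means loss of radioligand binding signal relative to DMSO so AC50 marks displacement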
Summary of the method: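 Membranes: rat forebrain. Format: competitive radioligand displacement, filter separation, scintillation readout, 1 h exposure. Primary screen in duplicate at 25 uM; actives retested in concentration series.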

[3] = biological target: human Peripheral-type Benzodiazepine Receptor (PBR), TSPO (gene 706) (UniProt P30536); test: NVS_MP_hPBR: NovaScreen (NVS) Membrane Protein Assay for human Peripheral-type Benzodiazepine Receptor (PBR) (AID 2283331);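 also: hits reduce radioligand binding relative to DMSO baseline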
Summary of the method: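 Human colonic cell membranes were incubated with test chemical for 1 hour; radioligand binding was measured by filter-based scintillation counting. Primary screen ran in duplicate at 25 uM, with actives followed in concentration series; loss of signal versus DMSO baseline.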

[4] = biological target: rat Thyrotropin Releasing Hormone Receptor (TRH), Trhr (gene 25570) (UniProt Q01717); test: NVS_GPCR_rTRH: NovaScreen (NVS) G Protein-Coupled Receptor Assay for rat Thyrotropin Releasing Hormone Receptor (TRH) (AID 2283329);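 also: hit means lower bound tracer signal versus DMSO baseline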
Summary of the method: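 Rat forebrain membranes; radioligand displacement at TRH receptor by filter-based scintillation counting, read 4 h after dosing. Duplicate single-point screen at 25 uM, actives rerun in concentration series; loss of signal relative to DMSO.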

[5] = NVS_IC_rCaBTZCHL: NovaScreen (NVS) Ion Channel Assay for Calcium Channel, Type L, Benzothiazepine Site (CaBTZCHL) (AID 2283337)
Summary of the method: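 Scintillation counting of filter-bound radioligand gave the read-out, with reduced binding versus DMSO scored as activity. Membranes came from rat cortex and were read 1.5 h after compound addition. Chemicals were screened first in duplicate at 25 uM.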

[6] = biological target: bovine Estrogen Receptor (ER), ESR1 (gene 407238) (UniProt P49884); test: NVS_NR_bER: NovaScreen (NVS) Nuclear Receptor Binding Assay for bovine Estrogen Receptor (ER) (AID 2283345);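 also: actives lower the bound radioligand count which means they displace the ER ligand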
Summary of the method: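 Cell-free radioligand binding with bovine uterine membrane extracts, read 18 hours after dosing by scintillation counting. Loss of signal versus DMSO baseline indicates displacement. Primary screen run in duplicate at 25 uM, actives followed in concentration series.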

[7] = biological target: chimpanzee Androgen Receptor (AR), AR (gene 747460) (UniProt O97775); test: NVS_NR_cAR: NovaScreen (NVS) Nuclear Receptor Binding Assay for chimpanzee Androgen Receptor (AR) (AID 2283346);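 also: radioligand displacement from AR measured by scintillation counting in a cell-free assay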
Summary of the method: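 Cell-free radioligand displacement using receptor protein extracted from Sf9/Sf21 cells; bound radioligand measured by scintillation counting 72 hours after chemical dosing. Loss of signal versus DMSO baseline indicates binding; primary screen single-concentration in duplicate at 25 uM, actives followed in concentration series.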

[8] = biological target: Estrogen receptor (Homo sapiens) (UniProt P03372); test: NVS_NR_hER: NovaScreen (NVS) Nuclear Receptor Binding Assay for human Estrogen Receptor (ER) (AID 2283348)
Summary of the method: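 Cell-free radioligand binding with protein extracted from MCF7 cells; scintillation counting 18 hours after dosing. Loss of signal versus DMSO baseline read as displacement; primary single-concentration screen at 25 uM in duplicate, actives retested in concentration series.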

[9] = biological target: Estrogen receptor (Homo sapiens) (UniProt P03372); test: OT_ER_ERaERa_1440: Odyssey Thera (OT) 24-hour HEK293T Protein-Complementation Assay for Estrogen Receptor-alpha/-alpha Homodimer (AID 2283349);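 also: hits raise fluorescence above DMSO for agonists and antagonists alike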
Summary of the method: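 Readout is the rise in mean fluorescence from reporter fragment complementation when ERα LBD (aa 310-547) units dimerize in HEK293T cells. Measured 24 h after dosing and analysed as increase over DMSO control.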

[10] = biological target: Estrogen receptor (Homo sapiens) (UniProt P03372); test: OT_ER_ERaERa_0480: Odyssey Thera (OT) 8-hour HEK293T Protein-Complementation Assay for Estrogen Receptor-alpha/-alpha Homodimer (AID 2283351);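 also: rise in fluorescence from reassembled reporter fragments on ERα LBD homodimer in nucleus or whole cell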
Summary of the method: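 HEK293T, stable ERα LBD (aa 310-547) PCA homodimer; 8 h compound exposure; fluorescence intensity, laser scanning cytometer; positive fitting direction, DMSO baseline.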

[11] = biological target: human Opioid Receptor Mu (Opiate Mu), OPRM1 (gene 4988) (UniProt P35372); test: NVS_GPCR_hOpiate_mu: NovaScreen (NVS) G Protein-Coupled Receptor Assay for human Opioid Receptor Mu (Opiate Mu) (AID 2283290);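 also: hits lower bound tracer signal versus DMSO meaning displacement of the ligand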
Summary of the method: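 Radioligand displacement binding on membranes from CHO cells expressing the receptor, 2.5 h after dosing, filter-based scintillation counting; loss of signal vs DMSO baseline. Screened in duplicate at 25 uM, actives then run in concentration series.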

[12] = biological target: rat Adrenergic Receptor, Alpha 2 (Adra2), Non-selective Binding, Adra2a (gene 25083) (UniProt P22909); test: NVS_GPCR_rAdra2_NonSelective: NovaScreen (NVS) G Protein-Coupled Receptor Assay for rat Adrenergic Receptor, Alpha 2 (Adra2), Non-selective Binding (AID 2283299)
Summary of the method: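 Rat cortical membranes, radioligand competitive displacement read by filter-based scintillation counting 1.25 hours after dosing. Primary screen in duplicate at 25 uM; actives followed up in concentration series.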

[13] = biological target: T1, Estrogen receptor (Homo sapiens) + Estrogen receptor beta (Homo sapiens) (UniProt P03372+Q92731); test: OT_ER_ERaERb_0480: Odyssey Thera (OT) 8-hour HEK293T Protein-Complementation Assay for Estrogen Receptor-alpha/-beta Heterodimer (AID 2283352)
Summary of the method: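 HEK293T cells expressing ER-alpha/ER-beta LBD fusions to complementary reporter fragments were dosed with compound for 8 hours. Heterodimer formation was read as increased nuclear (agonist) or nuclear plus cytoplasmic (antagonist) mean fluorescence intensity versus DMSO vehicle.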

[14] = biological target: Androgen Receptor/SRC-1 Co-activator, AR (gene 367) (UniProt P10275); test: OT_AR_ARSRC1_0960: Odyssey Thera (OT) 16-hour HEK293T Protein-Complementation Assay for Androgen Receptor/SRC-1 Co-activator (AID 2283353);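 also: actives raise the signal above DMSO so potency reflects increased AR and SRC-1 complex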
Summary of the method: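 Split-Venus PCA, AR/SRC-1 fusions, stable HEK293T; 16 h compound exposure; imaged at 488 and 635 nm; N/C ratio (488 nm channel), min 400 cells/image; positive-direction fit, DMSO baseline.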

[15] = biological target: Androgen Receptor/SRC-1 Co-activator, AR (gene 367) (UniProt P10275); test: OT_AR_ARSRC1_0480: Odyssey Thera (OT) 8-hour HEK293T Protein-Complementation Assay for Androgen Receptor/SRC-1 Co-activator (AID 2283354);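 also: hits raise the complementation signal above DMSO so AC50 marks enhancers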
Summary of the method: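 HEK293T cells stably expressing AR and SRC-1 fused to split Venus YFP fragments via (Gly4Ser)2 linkers were read 8 h after compound dosing. Complementation was imaged at 488 and 635nm, and nuclear/cytoplasmic fluorescence ratio (488nm) was taken over ≥400 cells; gain-of-signal versus DMSO.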

[16] = biological target: T1, Estrogen receptor (Homo sapiens) + Estrogen receptor beta (Homo sapiens); test: OT_ER_ERaERb_1440: Odyssey Thera (OT) 24-hour HEK293T Protein-Complementation Assay for Estrogen Receptor-alpha/-beta Homodimer (AID 2283356);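 also: heteromer of ER alpha and ER beta binding domains; hits raise reporter fluorescence and both agonists and antagonists give an increase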
Summary of the method: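 HEK293T cells stably expressing a PCA pair of ERα LBD (aa 310-547) and ERβ LBD (aa 263-489) were dosed for 24 h. Fluorescence intensity increase versus DMSO vehicle was fitted as gain-of-signal.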

[17] = biological target: Estrogen receptor beta (Homo sapiens) (UniProt Q92731); test: OT_ER_ERbERb_0480: Odyssey Thera (OT) 8-hour HEK293T Protein-Complementation Assay for Estrogen Receptor-beta/-beta Homodimer (AID 2283357);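 also: active means signal gain over DMSO baseline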
Summary of the method: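 Readout: increase in mean fluorescence intensity (nucleus for agonists; nucleus plus cytoplasm for antagonists) relative to DMSO, from a reporter-fragment complementation of human ER-beta LBD homodimer in HEK293T cells dosed 8 hours.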

[18] = biological target: Retinoic acid receptor alpha (Homo sapiens) (UniProt P10276); test: NVS_NR_hRAR_Antagonist: NovaScreen (NVS) Nuclear Receptor Binding Assay for human Retinoic Acid Alpha Receptor Antagonism (RAR) (AID 2283358)
Summary of the method: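 Cell-free TR-FRET binding assay on extracted receptor protein, run in antagonist mode; signal read 2 hours after chemical dosing. Loss of signal was fitted relative to DMSO baseline. Screened at 25 uM in duplicate, actives followed up in concentration series.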

[19] = biological target: human Androgen Receptor (AR), AR (gene 367) (UniProt P10275); test: NVS_NR_hAR: NovaScreen (NVS) Nuclear Receptor Binding Assay for human Androgen Receptor (AR) (AID 2283332)
Summary of the method: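 Actives from a duplicate 25 uM single-point screen went on to concentration series. Read-out after 20 h was scintillation counting of displaced radioligand in LnCAP extract, with DMSO as baseline.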

Chain of chimpanzee Androgen Receptor (AR), AR (gene 747460) (O97775 whole entry, looked up): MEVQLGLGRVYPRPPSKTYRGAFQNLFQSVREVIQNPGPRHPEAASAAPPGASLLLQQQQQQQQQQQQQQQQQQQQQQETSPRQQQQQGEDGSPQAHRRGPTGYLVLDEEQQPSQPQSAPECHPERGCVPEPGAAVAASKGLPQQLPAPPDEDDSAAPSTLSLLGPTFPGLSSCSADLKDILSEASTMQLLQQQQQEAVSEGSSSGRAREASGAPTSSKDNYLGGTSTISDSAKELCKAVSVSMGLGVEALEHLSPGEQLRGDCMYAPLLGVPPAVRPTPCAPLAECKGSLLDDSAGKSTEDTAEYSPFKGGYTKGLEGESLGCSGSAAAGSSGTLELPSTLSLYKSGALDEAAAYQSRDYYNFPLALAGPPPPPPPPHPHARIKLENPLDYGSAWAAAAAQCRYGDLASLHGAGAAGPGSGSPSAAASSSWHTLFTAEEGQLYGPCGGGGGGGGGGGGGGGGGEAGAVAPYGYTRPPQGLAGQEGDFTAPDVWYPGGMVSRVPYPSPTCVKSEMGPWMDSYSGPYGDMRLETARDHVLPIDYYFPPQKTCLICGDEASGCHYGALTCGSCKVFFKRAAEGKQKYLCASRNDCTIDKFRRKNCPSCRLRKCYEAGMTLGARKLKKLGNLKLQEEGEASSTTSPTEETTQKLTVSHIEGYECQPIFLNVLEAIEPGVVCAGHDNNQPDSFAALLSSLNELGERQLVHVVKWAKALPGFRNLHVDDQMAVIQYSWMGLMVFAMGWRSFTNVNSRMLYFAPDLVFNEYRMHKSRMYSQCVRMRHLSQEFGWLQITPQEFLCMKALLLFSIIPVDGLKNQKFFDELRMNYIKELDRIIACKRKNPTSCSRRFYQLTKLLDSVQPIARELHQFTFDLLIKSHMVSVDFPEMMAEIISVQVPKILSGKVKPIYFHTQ
Chain of rat Neonicotinoid receptor (NNR), Chrna7 (gene 25302) (Q05941 whole entry, looked up): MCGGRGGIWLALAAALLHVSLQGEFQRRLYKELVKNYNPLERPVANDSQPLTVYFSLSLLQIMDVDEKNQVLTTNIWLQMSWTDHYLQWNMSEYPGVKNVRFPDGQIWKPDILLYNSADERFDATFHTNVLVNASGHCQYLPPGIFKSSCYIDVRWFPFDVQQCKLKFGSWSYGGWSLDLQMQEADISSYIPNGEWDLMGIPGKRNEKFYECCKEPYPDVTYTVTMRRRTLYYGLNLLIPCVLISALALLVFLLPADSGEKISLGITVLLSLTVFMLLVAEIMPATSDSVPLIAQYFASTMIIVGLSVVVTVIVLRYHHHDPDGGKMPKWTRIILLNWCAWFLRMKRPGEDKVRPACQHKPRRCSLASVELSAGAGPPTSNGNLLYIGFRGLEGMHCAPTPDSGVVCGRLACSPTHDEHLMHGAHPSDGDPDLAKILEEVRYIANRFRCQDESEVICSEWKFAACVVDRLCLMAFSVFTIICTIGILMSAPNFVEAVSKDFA
Chain of Androgen Receptor/SRC-1 Co-activator, AR (gene 367) (P10275 whole entry, looked up, the tested form may be a part): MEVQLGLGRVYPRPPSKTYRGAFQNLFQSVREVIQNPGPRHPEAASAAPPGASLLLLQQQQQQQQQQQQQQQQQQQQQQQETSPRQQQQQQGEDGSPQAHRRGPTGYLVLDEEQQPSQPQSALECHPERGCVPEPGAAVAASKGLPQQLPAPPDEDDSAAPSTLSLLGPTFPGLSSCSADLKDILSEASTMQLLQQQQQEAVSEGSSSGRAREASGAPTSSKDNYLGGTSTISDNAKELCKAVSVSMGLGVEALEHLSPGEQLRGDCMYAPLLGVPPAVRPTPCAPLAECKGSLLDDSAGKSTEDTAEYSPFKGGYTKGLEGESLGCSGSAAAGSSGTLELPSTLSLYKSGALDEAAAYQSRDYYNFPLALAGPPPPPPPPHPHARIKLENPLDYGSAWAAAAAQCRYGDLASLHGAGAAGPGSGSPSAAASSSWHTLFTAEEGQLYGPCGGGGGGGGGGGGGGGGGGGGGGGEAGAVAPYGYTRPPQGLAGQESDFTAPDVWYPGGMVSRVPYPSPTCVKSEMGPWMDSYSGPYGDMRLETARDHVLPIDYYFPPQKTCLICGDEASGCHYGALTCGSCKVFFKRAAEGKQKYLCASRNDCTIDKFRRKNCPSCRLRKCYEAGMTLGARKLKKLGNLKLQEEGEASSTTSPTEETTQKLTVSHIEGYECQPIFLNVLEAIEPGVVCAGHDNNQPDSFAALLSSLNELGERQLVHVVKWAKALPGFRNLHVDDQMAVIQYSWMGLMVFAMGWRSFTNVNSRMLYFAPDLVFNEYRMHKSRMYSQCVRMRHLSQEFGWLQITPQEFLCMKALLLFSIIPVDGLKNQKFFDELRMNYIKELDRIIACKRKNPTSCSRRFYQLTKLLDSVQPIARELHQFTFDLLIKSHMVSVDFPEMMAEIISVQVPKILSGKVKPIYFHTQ
Chain of rat Thyrotropin Releasing Hormone Receptor (TRH), Trhr (gene 25570) (Q01717 whole entry, looked up): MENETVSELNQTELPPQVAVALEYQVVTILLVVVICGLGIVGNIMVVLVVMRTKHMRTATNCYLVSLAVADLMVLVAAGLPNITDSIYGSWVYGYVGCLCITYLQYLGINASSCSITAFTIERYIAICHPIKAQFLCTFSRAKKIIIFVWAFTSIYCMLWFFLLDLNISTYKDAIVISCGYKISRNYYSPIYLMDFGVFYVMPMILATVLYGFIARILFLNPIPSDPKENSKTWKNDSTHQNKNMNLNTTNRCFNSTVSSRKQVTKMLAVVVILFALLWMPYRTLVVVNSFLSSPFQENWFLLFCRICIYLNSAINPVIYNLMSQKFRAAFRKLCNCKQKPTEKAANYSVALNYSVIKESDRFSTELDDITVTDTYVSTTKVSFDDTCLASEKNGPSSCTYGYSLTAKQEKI
Chain of human Opioid Receptor Mu (Opiate Mu), OPRM1 (gene 4988) (P35372 whole entry, looked up): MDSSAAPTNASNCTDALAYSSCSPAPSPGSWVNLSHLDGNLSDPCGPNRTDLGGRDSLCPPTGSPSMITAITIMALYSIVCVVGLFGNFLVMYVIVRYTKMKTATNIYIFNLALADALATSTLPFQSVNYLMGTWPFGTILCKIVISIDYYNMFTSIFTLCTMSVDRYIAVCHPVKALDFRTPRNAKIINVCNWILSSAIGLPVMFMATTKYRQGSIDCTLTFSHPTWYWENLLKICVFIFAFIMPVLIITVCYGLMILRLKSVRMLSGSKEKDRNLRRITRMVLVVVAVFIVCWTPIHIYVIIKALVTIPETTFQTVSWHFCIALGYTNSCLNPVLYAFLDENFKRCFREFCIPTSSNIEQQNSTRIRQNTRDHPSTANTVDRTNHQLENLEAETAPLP
Chain of human Peripheral-type Benzodiazepine Receptor (PBR), TSPO (gene 706) (P30536 whole entry, looked up): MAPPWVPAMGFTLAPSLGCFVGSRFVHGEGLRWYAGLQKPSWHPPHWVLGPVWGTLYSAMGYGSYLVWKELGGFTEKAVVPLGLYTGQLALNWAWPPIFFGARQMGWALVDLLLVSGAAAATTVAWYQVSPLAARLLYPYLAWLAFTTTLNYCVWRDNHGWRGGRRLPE
T1 sequence (P03372 whole entry, looked up, the tested form may be a part): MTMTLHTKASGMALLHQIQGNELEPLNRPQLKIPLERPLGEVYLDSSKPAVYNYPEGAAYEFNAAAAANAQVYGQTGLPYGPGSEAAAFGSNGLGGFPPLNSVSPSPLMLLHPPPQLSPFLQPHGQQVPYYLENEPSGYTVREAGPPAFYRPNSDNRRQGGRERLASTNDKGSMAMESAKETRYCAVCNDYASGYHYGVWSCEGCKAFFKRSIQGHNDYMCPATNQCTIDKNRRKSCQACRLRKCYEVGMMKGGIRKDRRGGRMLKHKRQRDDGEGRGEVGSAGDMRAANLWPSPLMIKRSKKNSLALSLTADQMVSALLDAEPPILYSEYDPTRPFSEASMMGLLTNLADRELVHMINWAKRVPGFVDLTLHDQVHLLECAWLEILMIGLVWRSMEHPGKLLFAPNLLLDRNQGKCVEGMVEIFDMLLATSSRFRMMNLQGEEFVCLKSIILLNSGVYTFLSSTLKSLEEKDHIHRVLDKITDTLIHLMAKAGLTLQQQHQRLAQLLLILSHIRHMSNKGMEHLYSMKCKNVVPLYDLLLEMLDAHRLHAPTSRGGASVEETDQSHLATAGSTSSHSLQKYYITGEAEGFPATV
T1 sequence (Q92731 whole entry, looked up, the tested form may be a part): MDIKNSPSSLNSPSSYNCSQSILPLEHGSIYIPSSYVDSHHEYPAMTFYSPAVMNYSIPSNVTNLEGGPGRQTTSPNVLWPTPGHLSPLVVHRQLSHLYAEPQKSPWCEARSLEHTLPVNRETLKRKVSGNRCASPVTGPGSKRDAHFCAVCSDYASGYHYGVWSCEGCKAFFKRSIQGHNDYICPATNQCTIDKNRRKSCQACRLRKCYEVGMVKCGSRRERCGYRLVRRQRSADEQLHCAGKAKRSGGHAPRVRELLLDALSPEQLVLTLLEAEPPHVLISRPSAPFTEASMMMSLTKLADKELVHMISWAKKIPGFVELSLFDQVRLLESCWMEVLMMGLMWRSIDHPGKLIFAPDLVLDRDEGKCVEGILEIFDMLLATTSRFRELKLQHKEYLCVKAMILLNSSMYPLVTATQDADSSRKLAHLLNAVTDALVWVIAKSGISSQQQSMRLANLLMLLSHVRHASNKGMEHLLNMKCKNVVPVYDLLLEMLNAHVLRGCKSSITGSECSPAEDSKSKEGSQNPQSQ
Chain of Estrogen receptor beta (Homo sapiens) (Q92731 whole entry, looked up, the tested form may be a part): as above

In the case of `CCN(CC)c1ccc2c(c1)Oc1cc(N(CC)CC)ccc1C21OC(=O)c2ccccc21`, the AC50 [1] is reported as 3.48 µM (active), the outcome [2] is reported as “inactive” and the outcome [3] is reported as “inactive”.
With `O=C(c1ccccc1)c1ccc(O)cc1O` the outcome [4] was “inactive”, the outcome [5] was “inactive” and the AC50 [6] was 8.41 µM (active). The AC50 [7] was 9.97 µM (active), the outcome [7] was “inactive” and the AC50 [8] was 1.42 µM (active). For the same compound, the AC50 [9] was 22.7 µM (active) and the AC50 [10] was 22.7 µM (active).
For `O=c1cccc[nH]1`, the outcome [1] was “inactive”.
In the case of `c1ccc(C[P+](c2ccccc2)(c2ccccc2)c2ccccc2)cc1`, the AC50 [11] is reported as 1.09 µM (active), the AC50 [12] is reported as 17.8 µM (active) and the AC50 [1] is reported as 25 µM (active). The AC50 [2] was 5.54 µM (active) and the AC50 [5] was 4.8 µM (active).
With `CC(=O)c1ccccc1N` the AC50 [2] was 1.65 µM (active).
For `COc1ccccc1C=O`, the outcome [2] was “inactive”.
In the case of `CCCCCCCC/C=C\CCCCCCCC(=O)OCC(O)CO` (stereo not given), the outcome [4] is reported as “inactive”, the AC50 [3] is reported as 25 µM (active) and the outcome [7] is reported as “inactive”. The outcome [9] was “inactive”, the outcome [10] was “inactive” and the outcome [13] was “inactive”. For the same compound, the outcome [14] was “inactive”, the outcome [15] was “inactive” and the outcome [16] was “inactive”. For the same compound, the outcome [17] was “inactive” and the outcome [18] was “inactive”.
With `Nc1c(Br)cc([N+](=O)[O-])cc1Br` the outcome [1] was “inactive”.
For `Brc1ccccn1`, the outcome [2] was “inactive”.
In the case of `C[C@]12CC[C@H]3C(=CCc4cc(O)ccc43)[C@@H]1CCC2=O`, the outcome [4] is reported as “inactive”, the AC50 [19] is reported as 0.661 µM (active) and the AC50 [6] is reported as 0.0129 µM (active). For the same compound, the AC50 [7] was 5.87 µM (active), the outcome [7] was “inactive” and the AC50 [14] was 1.42 µM (active). For the same compound, the AC50 [15] was 0.555 µM (active).
For `CC(C)(C)c1cc(CCC(=O)NCCCCCCNC(=O)CCc2cc(C(C)(C)C)c(O)c(C(C)(C)C)c2)cc(C(C)(C)C)c1O`, the outcome [2] was “inactive”.
In the case of `Oc1ccc(C2(c3ccc(O)c(C4CCCCC4)c3)CCCCC2)cc1C1CCCCC1`, the AC50 [11] is reported as 17.3 µM (active) and the outcome [2] is reported as “inactive”.
For `CCN(CC)c1ccc(C=O)cc1`, the outcome [11] was “inactive” and the outcome [3] was “inactive”.
For `CCN=C1C=CC(=C(c2ccc(N(CC)CC)cc2)c2ccc(N(CC)CC)cc2)c2ccccc21`, the outcome [4] was “inactive”, the AC50 [3] was 0.0669 µM (active) and the AC50 [7] was 3.61 µM (active). For the same compound, the AC50 [8] was 13.8 µM (active), the outcome [9] was “inactive” and the outcome [10] was “inactive”. The outcome [13] was “inactive”, the AC50 [14] was 0.451 µM (active) and the AC50 [15] was 1.04 µM (active). The outcome [16] was “inactive” and the outcome [17] was “inactive”.
